# Records with an inconclusive call do not appear. Entries that show only a call come without a potency. Values without a mark were called inactive. Calls of active or inactive are those of the source. Unless noted, calls follow the shape of the dose curve; as a rule, active = well fitted curve in the direction sought with a large enough effect in the repeat runs; inconclusive = weak or mixed curves; inactive = no such curve, though single readings can be large; an effect the other way counts as inactive or inconclusive.
# Experiments:
# [1] = target: Peroxisome proliferator-activated receptor delta (Homo sapiens) (UniProt Q03181); assay: qHTS assay to identify small molecule agonists of the peroxisome proliferator-activated receptor delta (PPARd) signaling pathway (AID 743212; calls by dose curve;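 also: HEK293H cells with PPARd UAS beta-lactamase reporter GeneBLAzer system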)
# Chain of Peroxisome proliferator-activated receptor delta (Homo sapiens) (Q03181 whole entry, looked up): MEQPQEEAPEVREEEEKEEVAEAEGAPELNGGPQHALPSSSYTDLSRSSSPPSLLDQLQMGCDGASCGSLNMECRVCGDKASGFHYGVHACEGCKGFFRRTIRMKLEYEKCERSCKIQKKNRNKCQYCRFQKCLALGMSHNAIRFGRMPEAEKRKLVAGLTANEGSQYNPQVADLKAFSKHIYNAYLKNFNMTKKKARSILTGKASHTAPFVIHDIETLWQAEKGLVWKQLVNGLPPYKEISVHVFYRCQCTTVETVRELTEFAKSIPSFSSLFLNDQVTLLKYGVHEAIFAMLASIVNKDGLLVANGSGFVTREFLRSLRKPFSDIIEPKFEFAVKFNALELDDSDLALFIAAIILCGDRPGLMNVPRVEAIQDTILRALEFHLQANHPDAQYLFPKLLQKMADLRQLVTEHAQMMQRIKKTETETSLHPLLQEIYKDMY
# Summary of the method: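 Beta-lactamase reporter readout: a ratiometric FRET signal from the LiveBLAzer substrate after 2 h at room temperature. Compound exposure at 37 °C in PPARδ-bla HEK293H cells driven by an upstream activator sequence.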
# [2] = qHTS assay to identify small molecule antagonists of the peroxisome proliferator-activated receptor delta (PPARd) signaling pathway - cell viability counter screen (AID 743213); also: nearly all actives have a fitted effect of over 50% in size; also: potency is read from the fitted curve at half-maximal effect
# Summary of the method: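 Cytotoxicity counter screen: CellTiter-Glo luminescence read 30 min after addition, in the same wells as the reporter assay. There, PPARd UAS-bla HEK293H cells (3000/well) were treated 17 h at 37 C with compound and 300 nM L165041.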
# [3] = target: Peroxisome proliferator-activated receptor delta (Homo sapiens) (UniProt Q03181); assay: qHTS assay to identify small molecule antagonists of the peroxisome proliferator-activated receptor delta (PPARd) signaling pathway (AID 743215; active = well fitted inhibition curve with a large enough effect in the signal ratio in the repeat runs, not every such curve was filed as active; the % refers to the signal ratio;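 also: cells stimulated with agonist L165041 at 300 nM final during compound exposure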; also: potency is read from the fitted curve at half-maximal effect; as to ratio activity, negative = inhibition: series mostly up to about 62 µM)
# Summary of the method: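 Plated HEK293H PPARd-bla cells rested 5 h at 37 C and 5% CO2. Compound, then agonist L165041 at 300 nM final, was added; 17 h at 37 C followed. Substrate loading, 2 h room temperature, fluorescence measured.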
# [4] = qHTS assay to identify small molecule agonists of the farnesoid-X-receptor (FXR) signaling pathway - cell viability counter screen (AID 743218); also: nearly all actives have a fitted effect of over 45% in size
# Summary of the method: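 Viability of FXR-bla HEK 293T cells is measured by ATP-based CellTiter-Glo luminescence following 16 h compound treatment at 37 C and a prior 2 h room-temperature beta-lactamase substrate step.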
# [5] = qHTS assay to identify small molecule antagonists of the farnesoid-X-receptor (FXR) signaling pathway - cell viability counter screen (AID 743221; active = well fitted cell-killing curve with a large enough effect in the repeat runs, not every such curve was filed as active; also: nearly all actives have a fitted effect of over 50% in size)
# Summary of the method: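 Quantitative HTS of the Tox21 10K library run in parallel with the beta-lactamase reporter read. HEK 293T cells carrying a UAS-driven bla reporter got compound and 50 uM CDCA (final) for 16 h; ATP-based luminescence followed.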
# [6] = target: Vitamin D3 receptor (Homo sapiens) (UniProt P11473); assay: qHTS assay to identify small molecule agonists of the vitamin D receptor (VDR) signaling pathway (AID 743222; calls by dose curve)
# Chain of Vitamin D3 receptor (Homo sapiens) (P11473 whole entry, looked up): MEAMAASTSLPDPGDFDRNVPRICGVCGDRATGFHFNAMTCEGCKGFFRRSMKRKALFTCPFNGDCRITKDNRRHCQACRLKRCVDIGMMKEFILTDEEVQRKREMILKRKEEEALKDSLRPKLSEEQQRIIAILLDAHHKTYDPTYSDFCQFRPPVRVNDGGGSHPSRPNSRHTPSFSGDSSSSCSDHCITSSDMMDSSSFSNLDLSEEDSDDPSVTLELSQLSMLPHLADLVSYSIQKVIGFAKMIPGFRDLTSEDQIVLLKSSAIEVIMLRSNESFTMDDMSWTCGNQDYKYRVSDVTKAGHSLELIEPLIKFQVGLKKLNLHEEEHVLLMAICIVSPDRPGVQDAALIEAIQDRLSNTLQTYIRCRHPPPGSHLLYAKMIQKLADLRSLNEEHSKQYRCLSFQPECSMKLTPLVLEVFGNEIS
# Summary of the method: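 Fluorescence from cleaved LiveBLAzer B/G FRET substrate served as readout. VDR-bla cells had been treated 16 h at 37C with test compounds in DMSO, following a 4 h settling period, and substrate was loaded for 2 h at RT.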
# [7] = target: Vitamin D3 receptor (Homo sapiens) (UniProt P11473); assay: qHTS assay to identify small molecule antagonists of the vitamin D receptor (VDR) signaling pathway (AID 743223; active = well fitted inhibition curve with a large enough effect in the signal ratio in the repeat runs, not every such curve was filed as active; the % refers to the signal ratio)
# Summary of the method: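 Fluorescence from LiveBLAzer B/G FRET substrate, read after 2 h at room temperature, reflects beta-lactamase reporter activity in VDR-bla cells treated 16 h at 37C with compounds and agonist 1alpha,25-dihydroxyvitamin D3 (3 nM final).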
# [8] = target: Bile acid receptor (Homo sapiens) (UniProt Q96RI1); assay: qHTS assay to identify small molecule antagonists of the farnesoid-X-receptor (FXR) signaling pathway (AID 743217; active = well fitted inhibition curve with a large enough effect in the signal ratio in the repeat runs, not every such curve was filed as active; the % refers to the signal ratio; also: potency is read from the fitted curve at half-maximal effect)
# Chain of Bile acid receptor (Homo sapiens) (Q96RI1 whole entry, looked up): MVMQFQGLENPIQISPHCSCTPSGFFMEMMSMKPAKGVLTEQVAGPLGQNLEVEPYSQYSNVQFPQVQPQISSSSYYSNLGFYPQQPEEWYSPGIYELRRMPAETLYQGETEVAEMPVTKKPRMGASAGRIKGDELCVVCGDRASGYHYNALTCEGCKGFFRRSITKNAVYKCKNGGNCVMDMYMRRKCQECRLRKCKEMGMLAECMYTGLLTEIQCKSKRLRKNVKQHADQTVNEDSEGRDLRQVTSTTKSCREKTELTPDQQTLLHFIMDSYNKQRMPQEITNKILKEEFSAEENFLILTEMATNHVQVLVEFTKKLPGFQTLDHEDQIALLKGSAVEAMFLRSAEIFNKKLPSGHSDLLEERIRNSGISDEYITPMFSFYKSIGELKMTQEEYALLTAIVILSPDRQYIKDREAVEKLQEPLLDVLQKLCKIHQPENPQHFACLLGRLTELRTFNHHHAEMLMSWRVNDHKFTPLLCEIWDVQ
# Summary of the method: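 Screen of the Tox21 10K library in quantitative HTS format using FXR-UAS-bla HEK 293T reporter cells. Agonist chenodeoxycholic acid, 50 uM final, added with compounds; 16 h incubation at 37 °C; beta-lactamase FRET fluorescence measured.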
# [9] = target: Bile acid receptor (Homo sapiens) (UniProt Q96RI1); assay: qHTS assay to identify small molecule agonists of the farnesoid-X-receptor (FXR) signaling pathway (AID 743220; active = well fitted activation curve with a large enough effect in the signal ratio in the repeat runs, not every such curve was filed as active; the % refers to the signal ratio)
# Summary of the method: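 FXR-UAS-bla HEK 293T cells carrying a UAS-driven beta-lactamase reporter were plated for 5 h at 37C/5% CO2, then exposed to DMSO-dissolved Tox21 10K compounds for 16 h at 37C. A LiveBLAzer B/G FRET substrate was loaded for 2 h at room temperature before fluorescence reading.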
# [10] = qHTS assay to identify small molecule agonists of the vitamin D receptor (VDR) signaling pathway - cell viability counter screen (AID 743224); also: series mostly up to about 63 µM; nearly all actives have a fitted effect of over 50% in size
# Summary of the method: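 Compounds were pin-transferred onto VDR-bla cells plated 4 h earlier; following 16 h incubation at 37C, cell viability was quantified by CellTiter-Glo luminescence after 30 min at room temperature.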
smiles,measurement,setting,value
CC(=O)OCC=C(C)C,Potency,[1],inactive
same,Potency,[2],inactive
same,Potency,[3],inactive
same,Potency,[4],inactive
same,Potency,[5],inactive
same,Potency,[6],inactive
same,Potency,[7],inactive
Nc1nc(N)nc(-c2cc(Cl)ccc2Cl)n1,Potency,[1],inactive
same,Potency,[2],inactive
same,Potency,[3],inactive
same,Potency,[8],inactive
same,Potency,[9],inactive
same,Potency,[5],inactive
same,Potency,[10],inactive
CC1(C)CCC[C@]2(C)[C@H]3CC(=O)O[C@]3(C)CC[C@@H]12,Potency,[1],inactive
same,Potency,[2],inactive
same,Potency,[3],inactive
same,Potency,[4],inactive
same,Potency,[9],inactive
same,Potency,[5],inactive
same,Potency,[10],inactive
C=CCn1c(=O)n(CC=C)c(=O)n(CC=C)c1=O,Potency,[1],inactive
same,Potency,[2],inactive
same,Potency,[3],inactive
same,Potency,[4],inactive
same,Potency,[5],inactive
same,Potency,[6],inactive
same,Potency,[7],inactive
same,Potency,[10],inactive
Cc1c(F)c(N2CCNC(C)C2)cc2c1c(=O)c(C(=O)O)cn2C1CC1 (stereo unspecified),Potency,[1],inactive
same,Potency,[2],inactive
same,Potency,[3],inactive
same,Potency,[4],inactive
same,Potency,[5],inactive
same,Potency,[6],inactive
same,Potency,[7],inactive
CCC(COC(=O)CCS)(COC(=O)CCS)COC(=O)CCS,Potency,[1],inactive
same,Potency,[2],inactive
same,Potency,[3],inactive
same,Potency,[8],inactive
same,Potency,[9],inactive
same,Potency,[5],inactive
same,Potency,[6],inactive
same,Potency,[7],inactive
same,Potency,[10],inactive
CC(C)CCCCCOC(=O)CCS,Potency,[1],inactive
same,Potency,[2],inactive
same,Potency,[3],inactive
same,Potency,[4],inactive
same,Potency,[5],inactive
same,Potency,[6],inactive
same,Potency,[7],inactive
same,Potency,[10],inactive
Clc1sc(Cl)c(Cl)c1Cl,Potency,[1],inactive
same,Potency,[2],inactive
same,Potency,[3],inactive
same,Potency,[4],inactive
same,Potency,[5],inactive
same,Potency,[6],inactive
same,Potency,[7],inactive
same,Potency,[10],inactive
Cc1c(C)c2c(c(C)c1OC(=O)c1cccnc1)CC[C@@](C)(CCC[C@H](C)CCC[C@H](C)CCCC(C)C)O2,Potency,[1],inactive
same,Potency,[2],inactive
same,Potency,[3],inactive
same,Potency,[4],inactive
same,Potency,[5],inactive
same,Potency,[6],inactive
same,Potency,[7],inactive
O=C1C(c2[nH]c3ccc(S(=O)(=O)O)cc3c2O)=Nc2ccc(S(=O)(=O)O)cc21,Potency,[1],inactive
same,Potency,[2],inactive
same,Potency,[3],inactive
same,Potency,[4],inactive
same,Potency,[5],inactive
same,Potency,[6],inactive
same,Potency,[7],inactive
CC1(C)CCC[C@]2(C)[C@H]3CCO[C@]3(C)CC[C@@H]12,Potency,[1],inactive
same,Potency,[2],inactive
same,Potency,[3],inactive
same,Potency,[4],inactive
same,Potency,[5],inactive
same,Potency,[6],inactive
same,Potency,[7],inactive
same,Potency,[10],inactive
CC(=O)CC(=O)Nc1ccc(S(=O)(=O)O)cc1,Potency,[1],inactive
same,Potency,[2],inactive
same,Potency,[3],inactive
same,Potency,[4],inactive
same,Potency,[5],inactive
same,Potency,[6],inactive
same,Potency,[7],inactive
same,Potency,[10],inactive
COc1cc(C)ccc1O,Potency,[1],inactive
same,Potency,[2],inactive
same,Potency,[3],inactive
same,Potency,[4],inactive
same,Potency,[5],inactive
same,Potency,[6],inactive
same,Potency,[7],inactive
same,Potency,[10],inactive
CCN(CC)C(=O)c1cc(S(=O)(=O)Cc2ccccc2)c(N2CCC(c3ccccc3)CC2)cc1N(CC)CCN(C)C,Potency,[1],inactive
same,Potency,[2],6.84 µM (active)
same,Potency,[3],17.2 µM (active)
same,Potency,[8],inactive
same,Potency,[9],inactive
same,Potency,[6],inactive
CCOC(=O)NNc1ccc(N(CC)CC(C)O)nn1 (stereo unspecified),Potency,[1],inactive
same,Potency,[2],inactive
same,Potency,[3],inactive
same,Potency,[8],inactive
same,Potency,[9],inactive
same,Potency,[5],inactive
same,Potency,[7],inactive
same,Potency,[10],inactive
CCOc1ccc2ccccc2c1C(=O)N[C@@H]1C(=O)N2[C@@H]1SC(C)(C)[C@@H]2C(=O)O,Potency,[1],inactive
same,Potency,[2],inactive
same,Potency,[3],inactive
same,Potency,[4],inactive
same,Potency,[9],inactive
same,Potency,[5],inactive
same,Potency,[6],inactive
same,Potency,[7],inactive
same,Potency,[10],inactive
C#C[C@]1(OC(C)=O)CC[C@H]2[C@@H]3CCC4=C[C@@H](OC(C)=O)CC[C@@H]4[C@H]3CC[C@@]21C,Potency,[1],inactive
same,Potency,[2],inactive
same,Potency,[3],inactive
same,Potency,[4],inactive
same,Potency,[5],inactive
same,Potency,[6],inactive
same,Potency,[10],inactive
Cc1cc(C(C)(C)C)c(O)c(C)c1Cn1c(=O)n(Cc2c(C)cc(C(C)(C)C)c(O)c2C)c(=O)n(Cc2c(C)cc(C(C)(C)C)c(O)c2C)c1=O,Potency,[1],inactive
same,Potency,[2],inactive
same,Potency,[3],inactive
same,Potency,[8],19.5 µM (active)
same,Potency,[9],inactive
same,Potency,[5],inactive
same,Potency,[7],inactive
CCCCC/C=C\C/C=C\CCCCCCCC(=O)O,Potency,[1],inactive
same,Potency,[2],inactive
same,Potency,[3],inactive
same,Potency,[8],inactive
same,Potency,[9],inactive
same,Potency,[5],inactive
same,Potency,[6],inactive
same,Potency,[10],inactive
Cc1c(C)c2c(c(C)c1O)CC[C@@](C)(CCC[C@H](C)CCC[C@H](C)CCCC(C)C)O2,Potency,[1],inactive
same,Potency,[2],inactive
same,Potency,[3],inactive
same,Potency,[4],inactive
same,Potency,[5],inactive
same,Potency,[6],inactive
same,Potency,[7],inactive
CC/C=C\CCCCCO,Potency,[1],inactive
same,Potency,[2],inactive
same,Potency,[3],inactive
same,Potency,[4],inactive
same,Potency,[5],inactive
same,Potency,[6],inactive
same,Potency,[7],inactive
same,Potency,[10],inactive
O=C1CCCCCCCCCCCCCCCO1,Potency,[1],inactive
same,Potency,[2],inactive
same,Potency,[3],inactive
same,Potency,[8],inactive
same,Potency,[9],inactive
same,Potency,[5],inactive
same,Potency,[10],inactive
CC(C)(C)CC(C)(C)c1ccc(Nc2ccc(C(C)(C)CC(C)(C)C)cc2)cc1,activation,[1],5.67% [at 5.95 µM]
same,"viability change, negative = cytotoxic",[2],2.44% [at 6.26 µM]
same,"ratio activity, negative = inhibition",[3],-4.33% [at 6.26 µM]
same,"viability change, negative = cytotoxic",[4],-9.89% [at 5.95 µM]
same,"activity change, negative = cytotoxicity",[5],1.78% [at 5.95 µM]
Nc1ccc(NCCO)c([N+](=O)[O-])c1,Potency,[1],inactive
same,Potency,[2],inactive
same,Potency,[3],inactive
same,Potency,[5],inactive
same,Potency,[10],inactive
CC(C)OC(=O)C(O)(CC(=O)O)CC(=O)O,Potency,[1],inactive
same,Potency,[2],inactive
same,Potency,[8],inactive
same,Potency,[4],inactive
same,Potency,[9],inactive
same,Potency,[6],inactive
same,Potency,[7],inactive
same,Potency,[10],inactive
Clc1nnc(Cl)c2ccccc12,Potency,[1],inactive
same,Potency,[2],inactive
same,Potency,[3],inactive
same,Potency,[5],inactive
same,Potency,[6],inactive
same,Potency,[7],inactive
same,Potency,[10],inactive
CC1(C)CC(O)CC(C)(C)N1,Potency,[1],inactive
same,Potency,[2],inactive
same,Potency,[3],inactive
same,Potency,[5],inactive
same,Potency,[6],inactive
same,Potency,[10],inactive
C=CCCC(=O)/C=C/C1C(C)=CCCC1(C)C (stereo unspecified),Potency,[1],inactive
same,Potency,[2],inactive
same,Potency,[4],inactive
same,Potency,[5],inactive
same,Potency,[6],inactive
same,Potency,[7],inactive
same,Potency,[10],inactive
ClCCl,Potency,[1],inactive
same,Potency,[2],inactive
same,Potency,[3],inactive
same,Potency,[5],inactive
same,Potency,[6],inactive
C=CC(=O)Nc1cc2c(Nc3ccc(F)c(Cl)c3)ncnc2cc1OCCCN1CCOCC1,Potency,[1],inactive
same,Potency,[2],inactive
same,Potency,[3],inactive
same,Potency,[9],inactive
same,Potency,[5],inactive
same,Potency,[7],inactive
same,Potency,[10],inactive

# Source: PubChem BioAssay (Tox21)
